PubChem BioAssay (NCI)
Compounds without any hit were thinned out: in the full panel of roughly 83,000, 20% have a hit.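 Treatment: one concentration, 48 hours, 96-well format. Scoring: percent growth, with anything below 10 considered active.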 Values without a mark were called inactive. Active and inactive are the calls of the source.

Test system: HCC-2998 colon
Assay: NCI-60 one-dose screen, 48 h (100 = growth as untreated, 0 = no growth, -100 = all killed)
Conditions: 10 µM unless noted

| Structure (SMILES) | growth |
| --- | --- |
| O=C(CCSc1nnc2n(Cc3ccccc3)c(=O)c3c4c(sc3n12)CCCC4)N1CCN(c2ccccc2)CC1 | 96.5% |
| Cc1nc2c(c(=O)[nH]1)C(c1ccccc1)c1ccc3ccccc3c1O2 (stereo not drawn) | 56.6% |
| CC(=O)OC(c1ccccc1)C1CCOC1=O (stereo not drawn) | 97.2% |
| COc1cccc(/C=C/C(=O)c2cc3c(N)c(C(=O)Nc4cccc5ccccc45)sc3nc2C)c1 | -23.8% (active) |
| Cc1cc2c(cc1C)N(C(=O)CCl)CC(=O)N2 | 71.6% |
| CC1(C)OB(O)c2cc(-c3nc4ccc5[nH]ncc5c4c4c3CCCC4)ccc21 | 82.9% |
| CCN1C(=O)N(CC)C2C1NN=c1s/c(=C\c3ccc(C(F)(F)F)cc3)c(=O)n12 (stereo not drawn) | 9.59% (active) |
| COCCn1cc(-c2csc(-c3c[nH]c4ccc(Br)cc34)n2)c2cccnc21 | 15.3% |
| O=C1/C=C/[C@@H](O)[C@@H]2C[C@@H](O)C[C@H]2/C=C/CCC[C@H](CCO)O1 | 1.71% (active) |
| O=C(/C=C(O)/C=C/c1cccc2[nH]ccc12)/C=C/c1cccc2[nH]ccc12 | 102% |
| CCn1c(-c2cc3c([nH]c4ccccc43)c(-c3cccc(O)c3)n2)n[nH]c1=S | 68.3% |
| CC1=C(C(=O)Nc2nc(-c3ccc(Cl)cc3)cs2)[C@H](c2ccc(O)cc2)NC(=O)N1 | 108% |
| CCCCCCCCCCCCCCCCCC1=NC(C)(C)CN1CC(C)O (stereo not drawn) | 75.3% |
| CCCCCCCC/C=C\CCCCCCCCOc1ccc(CC(=O)NCC[N+]2(C)CCOCC2)cc1 | 56.2% |
| CNC(=O)c1ccccc1Nc1nc(Nc2cc(OC)c(OC)c(OC)c2)ncc1Br | -32.5% (active) |
| O=C(Nc1ccc(Br)cc1)C1=NCCCCN1 | 106% |
| N#Cc1nc(-c2ccccc2)oc1S(=O)(=O)N1CCN(c2ccc(F)cc2)CC1 | 94% |
| C=Cc1cnc(Nc2ccc(OC)cc2)nc1NCCCNC(=O)C1CCC1 | 78.8% |
| CN1CCN(Cc2ccc(NC(=O)c3cncc(C#Cc4cnc(N)c5ncccc45)c3)cc2C(F)(F)F)CC1 | 16.3% |
| CN1CCN(Cc2ccc(NC(=O)c3cncc(C#Cc4cnc(N)c5ccc(F)cc45)c3)cc2C(F)(F)F)CC1 | 34.8% |

| Structure (SMILES) | growth |
| --- | --- |
| O=C1Nc2ccccc2/C1=C\c1c[nH]c2ccc(Br)cc12 | 71.6% |
| NC(=O)c1c(NC(=O)c2cccs2)sc2c1CCC(=O)C2 | 72.9% |
| O=c1nc(-c2ccccc2)c2cc(-c3ccc(C(F)(F)F)nc3)ccc2[nH]1 | 105% |
| O=C1C(Nc2ccccn2)=C(I)C(=O)c2ncccc21 | 53.1% |
| Cc1ccc(-c2csc(NC(=O)c3ccccc3CN3C(=O)c4ccccc4C3=O)n2)cc1 | 98% |
| COC(=O)CC[C@@H]1O[C@@H](c2ccc(F)cc2)[C@@H](O)[C@H]1O | 99.6% |
| O=c1cc(-c2ccccc2)[nH]c2ncc(-c3ccc(F)cc3)n12 | 75.6% |
| Oc1c(CN2CCOCC2)cc(COCc2ccccc2)c2cccnc12 | 54.2% |
| CCS/C(Nc1ccccc1)=C(\C#N)C(=O)Nc1ccc(OC)cc1 | 55.2% |
| COc1cc(NC(=O)c2cncnc2Nc2ccc3c(ccn3Cc3ccccn3)c2)cc(OC)c1 | 67.8% |
| OCCNCCNC(Cc1ccc(Cl)cc1)c1ccccc1 (stereo not drawn) | 91.6% |
| N#Cc1cccc(C2C3=C(COC3=O)N(CCO)c3cc4c(cc32)OCO4)c1 (stereo not drawn) | 83.5% |
| CN(Cc1ccccc1)c1nc(Cl)c(C2CC(c3ccccc3)=NN2c2ccccc2)s1 (stereo not drawn) | 93% |
| C=C1C(=O)O[C@H]2[C@H]1CC/C(CNC(=O)c1c[nH]c3ccc(F)cc13)=C\CC[C@@]1(C)O[C@@H]21 | -79.3% (active) |
| COc1cc(/C=N/Nc2ccc(Br)cc2)cc(OC)c1OC | 45.7% |
| CCOC(=O)c1c(C)nc2c(c1N)/C(=C/c1ccc(OC)cc1)C(=O)N2Cc1ccccc1 | 62.8% |
| Cn1c(=O)c2[nH]c(SCC(=O)Nc3ccc(C(=O)/C=C/c4ccccc4Cl)cc3)nc2n(C)c1=O | 106% |
| CCN(CC)CCCOc1ccc2ncnc(Nc3ccc(Oc4cccc(C(F)(F)F)c4)c(Cl)c3)c2c1 | -85.4% (active) |
| Nc1nc(N)c2c(n1)NC(c1ccc(Cl)cc1)C1CCc3ccccc3C1=N2 (stereo not drawn) | 75.6% |

Test system: KM12 colon
Assay: as above
Conditions: 10 µM unless noted

| Structure (SMILES) | growth |
| --- | --- |
| O=C(CCSc1nnc2n(Cc3ccccc3)c(=O)c3c4c(sc3n12)CCCC4)N1CCN(c2ccccc2)CC1 | 92.9% |
| Cc1nc2c(c(=O)[nH]1)C(c1ccccc1)c1ccc3ccccc3c1O2 (stereo not drawn) | 26.2% |
| CC(=O)OC(c1ccccc1)C1CCOC1=O (stereo not drawn) | 106% |
| COc1cccc(/C=C/C(=O)c2cc3c(N)c(C(=O)Nc4cccc5ccccc45)sc3nc2C)c1 | 11% |
| Cc1cc2c(cc1C)N(C(=O)CCl)CC(=O)N2 | 60.2% |
| CC1(C)OB(O)c2cc(-c3nc4ccc5[nH]ncc5c4c4c3CCCC4)ccc21 | 38.7% |
| CCN1C(=O)N(CC)C2C1NN=c1s/c(=C\c3ccc(C(F)(F)F)cc3)c(=O)n12 (stereo not drawn) | 15.2% |
| COCCn1cc(-c2csc(-c3c[nH]c4ccc(Br)cc34)n2)c2cccnc21 | 13.4% |
| O=C1/C=C/[C@@H](O)[C@@H]2C[C@@H](O)C[C@H]2/C=C/CCC[C@H](CCO)O1 | -54.3% (active) |
| O=C(/C=C(O)/C=C/c1cccc2[nH]ccc12)/C=C/c1cccc2[nH]ccc12 | 95.3% |
| CCn1c(-c2cc3c([nH]c4ccccc43)c(-c3cccc(O)c3)n2)n[nH]c1=S | 28.4% |
| CC1=C(C(=O)Nc2nc(-c3ccc(Cl)cc3)cs2)[C@H](c2ccc(O)cc2)NC(=O)N1 | 96.9% |
| CCCCCCCCCCCCCCCCCC1=NC(C)(C)CN1CC(C)O (stereo not drawn) | 44.1% |
| CCCCCCCC/C=C\CCCCCCCCOc1ccc(CC(=O)NCC[N+]2(C)CCOCC2)cc1 | 51.3% |
| CNC(=O)c1ccccc1Nc1nc(Nc2cc(OC)c(OC)c(OC)c2)ncc1Br | 7.57% (active) |
| O=C(Nc1ccc(Br)cc1)C1=NCCCCN1 | 75.6% |
| N#Cc1nc(-c2ccccc2)oc1S(=O)(=O)N1CCN(c2ccc(F)cc2)CC1 | 81.9% |
| C=Cc1cnc(Nc2ccc(OC)cc2)nc1NCCCNC(=O)C1CCC1 | 39.1% |
| CN1CCN(Cc2ccc(NC(=O)c3cncc(C#Cc4cnc(N)c5ncccc45)c3)cc2C(F)(F)F)CC1 | 5.04% (active) |
| CN1CCN(Cc2ccc(NC(=O)c3cncc(C#Cc4cnc(N)c5ccc(F)cc45)c3)cc2C(F)(F)F)CC1 | 7.82% (active) |

| Structure (SMILES) | growth |
| --- | --- |
| O=C1Nc2ccccc2/C1=C\c1c[nH]c2ccc(Br)cc12 | 12.9% |
| NC(=O)c1c(NC(=O)c2cccs2)sc2c1CCC(=O)C2 | 20.3% |
| O=c1nc(-c2ccccc2)c2cc(-c3ccc(C(F)(F)F)nc3)ccc2[nH]1 | 91.1% |
| O=C1C(Nc2ccccn2)=C(I)C(=O)c2ncccc21 | -26.1% (active) |
| Cc1ccc(-c2csc(NC(=O)c3ccccc3CN3C(=O)c4ccccc4C3=O)n2)cc1 | 100% |
| COC(=O)CC[C@@H]1O[C@@H](c2ccc(F)cc2)[C@@H](O)[C@H]1O | 99.7% |
| O=c1cc(-c2ccccc2)[nH]c2ncc(-c3ccc(F)cc3)n12 | 44.4% |
| Oc1c(CN2CCOCC2)cc(COCc2ccccc2)c2cccnc12 | 35.6% |
| CCS/C(Nc1ccccc1)=C(\C#N)C(=O)Nc1ccc(OC)cc1 | 31% |
| COc1cc(NC(=O)c2cncnc2Nc2ccc3c(ccn3Cc3ccccn3)c2)cc(OC)c1 | 33.7% |
| OCCNCCNC(Cc1ccc(Cl)cc1)c1ccccc1 (stereo not drawn) | 90.4% |
| N#Cc1cccc(C2C3=C(COC3=O)N(CCO)c3cc4c(cc32)OCO4)c1 (stereo not drawn) | 27.9% |
| CN(Cc1ccccc1)c1nc(Cl)c(C2CC(c3ccccc3)=NN2c2ccccc2)s1 (stereo not drawn) | 89.7% |
| C=C1C(=O)O[C@H]2[C@H]1CC/C(CNC(=O)c1c[nH]c3ccc(F)cc13)=C\CC[C@@]1(C)O[C@@H]21 | 42.4% |
| COc1cc(/C=N/Nc2ccc(Br)cc2)cc(OC)c1OC | 16.3% |
| CCOC(=O)c1c(C)nc2c(c1N)/C(=C/c1ccc(OC)cc1)C(=O)N2Cc1ccccc1 | 33.6% |
| Cn1c(=O)c2[nH]c(SCC(=O)Nc3ccc(C(=O)/C=C/c4ccccc4Cl)cc3)nc2n(C)c1=O | 97.9% |
| CCN(CC)CCCOc1ccc2ncnc(Nc3ccc(Oc4cccc(C(F)(F)F)c4)c(Cl)c3)c2c1 | -24.3% (active) |
| Nc1nc(N)c2c(n1)NC(c1ccc(Cl)cc1)C1CCc3ccccc3C1=N2 (stereo not drawn) | 55.4% |
